What all share (experiment): NCI-60 one-dose screen, 48 h (100 = growth as untreated, 0 = no growth, -100 = all killed)
Holding throughout (conditions): 10 µM unless noted

Test [1] relates to SR leukemia.
The subject of test [2] is RPMI-8226 leukemia.
Test [3] relates to OVCAR-8 ovarian.
Test [4] relates to OVCAR-5 ovarian.
For test [5], the system named is OVCAR-4 ovarian.
The test system of test [6] is SK-OV-3 ovarian.
Test [7] relates to IGROV1 ovarian.
Test [8] concerns OVCAR-3 ovarian.
Test [9] concerns HS 578T breast.
Test [10] deals with NCI/ADR-RES ovarian.
For test [11], the system named is T-47D breast.
Test [12] relates to BT-549 breast.
Test [13] has as its system MDA-MB-435 melanoma.
For test [14], the system named is SW-620 colon.
Test [15] deals with MCF7 breast.
The test system of test [16] is HCT-116 colon.
The subject of test [17] is HCC-2998 colon.
The test system of test [18] is KM12 colon.

Compounds without any hit were thinned out: in the full panel of roughly 83,000, 20% have a hit.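 Each cell line was grown in a 96-well plate and treated with one concentration of compound for 48 hours. Values below 10 were considered active.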 Unmarked numbers belong to inactive results. The source made the active and inactive calls.

As to `Nc1cc(F)ccc1NC(=O)c1ccc(NC(=O)C/C=C/c2cccnc2)cc1`, the growth in [1] is 29.3%; in test [2], 6.2% (active); in test [3], 29.9%; in [4] it was 37.2%; in test [5], 48%; in test [6] it was 54.5%. Further, the growth in [7] was 27.9%; in test [8], 45.1%; in [9], 49%; in test [10], 51%; in test [11], 22.7%; in [12] it was 26.1%. For the same compound, the growth is 28% in test [13]; 17.6% in [14]; 33% in [15]; 9.59% (active) in [16]; 52.8% in test [17]; 41.5% in test [18].
`COc1ccc(S(=O)(=O)NCCCNc2nccc(-c3[nH]c(-c4ccccc4)nc3-c3ccc(Cl)c(O)c3)n2)cc1`: the growth was 61.9% in test [1]; 49.8% in [2]; 67% in test [3]; 104% in [4]; 101% in [5]; 112% in test [6]. The growth in test [7] is 93.6%; in test [8], 71.8%; in test [9] it was 112%; in [10], 103%; in [11], 54.4%; in test [12] it was 88.3%. The growth in test [13] is 36.9%; in test [14], 107%; in test [15] it was 73.2%; in [16], 57.8%; in [17], 112%; in test [18] it was 77.6%.
Consider `O=C1CCC(N2C(=O)c3ccc(NS(=O)(=O)c4ccccc4OC(F)(F)F)cc3C2=O)C(=O)N1` (stereo not given), for which the growth is 77.4% in test [1]; 61% in test [2]; 10.9% in test [3]; 85.3% in test [4]; 22.8% in [5]; 82.3% in test [6]. Further, the growth in [7] was 23.5%; in test [8] it was 86.2%; in test [9], 13.7%; in test [10], 19.7%; in test [11], 16.2%; in test [12] it was 14.8%. For the same compound, the growth in test [13] is 64.4%; in test [14] it was 20.2%; in test [15], 44.5%; in [16], 96.8%; in test [17], 11%; in [18] it was 40.6%.
For `COc1ccc2c(c1)Oc1nc(N)c(C#N)c(N)c1C2Sc1ccc(C)cc1` (stereo not given), the growth in test [1] was 0.429% (active); in test [2], -19% (active); in test [3], 12.7%; in [4], 15.9%; in test [5] it was 15.1%; in test [6], 86.4%. Also, the growth in test [7] is -76.5% (active); in [8] it was -77.1% (active); in test [9], 14.8%; in test [10], 5.39% (active); in test [11] it was -31.6% (active); in [12], 68.4%. For the same compound, the growth was -8.09% (active) in test [13]; -49.5% (active) in [14]; -77.7% (active) in test [15]; -69.1% (active) in test [16]; -64.2% (active) in [17]; 52.5% in test [18].
In the case of `COc1cccc(/C=C(/C)c2ccc3cccc(OC)c3[o+]2)c1O`, the growth in test [1] is 92.1%; in test [2] it was 93.1%; in test [3], 100%; in test [4] it was 104%; in [5], 98%; in test [6], 107%. The growth in test [7] is 94.5%; in test [8] it was 114%; in test [9] it was 101%; in [10] it was 107%; in test [11] it was 100%; in [12], 85.1%. The growth was 104% in test [13]; 106% in test [14]; 90.9% in [15]; 102% in test [16]; 120% in [17]; 99.1% in test [18].
As to `COc1ccc([C@@H]2c3[nH]c4ccccc4c3C[C@H]3C(=O)N(C4CCN(CC5CCCCC5)CC4)CC(=O)N23)c(OC)c1`, the growth is 25.9% in test [1]; 53.6% in test [2]; 82.2% in test [3]; 94.1% in test [4]; 70.5% in test [5]; 86.2% in test [6]. The growth is 60% in test [7]; 74.9% in [8]; 68.9% in [9]; 76.7% in test [10]; 101% in test [11]; 80.3% in test [12]. For the same compound, the growth was 73.6% in test [13]; 80.1% in test [14]; 42.6% in test [15]; 50% in [16]; 78.6% in test [17]; 82.3% in [18].
With `Cc1ccc(NC(=S)NNC(=S)Nc2ccc(C)cc2)cc1`, the growth in test [1] is 90%; in [2], 104%; in test [3] it was 105%; in [4], 104%; in [5] it was 100%; in test [6], 111%. For the same compound, the growth in test [7] is 103%; in test [8], 127%; in [9], 110%; in test [10], 104%; in test [11] it was 101%; in [12], 92.9%. Besides, the growth in test [13] is 102%; in test [14], 108%; in test [15], 91.1%; in test [16], 106%; in test [17] it was 110%; in test [18] it was 101%.
`Oc1cccc2ccc(-c3nnc(SCc4ccc(O)c5ncccc45)n3-c3ccccc3)nc12`: the growth is 31.2% in test [1]; 15.6% in test [2]; 6.56% (active) in test [3]; 47.8% in test [4]; 16.8% in test [5]; 12.1% in [6]. Further, the growth was 11.2% in test [7]; 28.3% in test [8]; 18.5% in [9]; 7.68% (active) in [10]; 9.55% (active) in test [11]; 26.1% in test [12]. The growth in test [13] was 17%; in test [14], 16.4%; in test [15], 6.09% (active); in [16] it was 10.5%; in test [17], 28.2%; in [18], 10.9%.
`COc1cc(C2N=C(NNc3ccccc3)NC(C)=C2C(C)=O)ccc1O` (stereo not given): the growth was 57.7% in test [1]; 110% in [2]; 94.2% in test [3]; 92.7% in test [4]; 93% in [5]; 90.1% in [6]. The growth in [7] was 69.9%; in test [8], 122%; in test [9], 108%; in test [10] it was 87.8%; in test [11] it was 83.9%; in test [12] it was 123%. Moreover, the growth was 92.5% in test [13]; 82.1% in [14]; 88.7% in test [15]; 95.1% in [16]; 98.9% in [17]; 95.6% in test [18].
For `CCn1c2ccccc2c2cc(-n3nncc3-c3ccccc3)ccc21`, the growth is 10.4% in test [1]; 19.8% in [2]; 27% in [3]; 35.4% in test [4]; 43% in test [5]; 42.4% in [6]. The growth in [7] is 16.2%; in test [8], 4.2% (active); in test [9] it was 19.3%; in test [10] it was 6.13% (active); in [11], 61.8%; in test [12], 80.5%. For the same compound, the growth in [13] was -14.3% (active); in test [14] it was 21.3%; in [15], 13.4%; in [16], 5.07% (active); in [17], 15.2%; in [18] it was 17.1%.
Take `CCCCCc1ccc(S(=O)(=O)Nc2cccc(-c3csc(NC(=O)CCCCCN4CCN(CCO)CC4)n3)c2)cc1`: the growth in test [1] was -19.2% (active); in test [2], 7.46% (active); in [3], 96.7%; in test [4], 91.6%; in test [5] it was 80.8%; in [6], 96.8%. The growth in test [7] is 84.5%; in [8], 75.6%; in test [9] it was 86.1%; in test [10], 99.6%; in [11], 73.5%; in test [12], 102%. In addition, the growth was 36.8% in test [13]; 25.6% in test [14]; 19.8% in test [15]; 30.3% in [16]; 41.5% in [17]; 88% in test [18].
Consider `CC(=O)C1=C(C)NC(NN)=NC1c1cccc(Cl)c1` (stereo not given), for which the growth is 96.5% in test [1]; 99.7% in [2]; 103% in test [3]; 99.4% in test [4]; 104% in test [5]; 102% in [6]. The growth was 97.7% in test [7]; 123% in test [8]; 114% in [9]; 107% in [10]; 101% in test [11]; 119% in [12]. In addition, the growth in [13] was 103%; in test [14], 108%; in [15], 92.3%; in test [16], 105%; in [17] it was 127%; in test [18], 102%.
Regarding `CCCCCc1ccc(S(=O)(=O)Nc2cccc(-c3csc(NC(=O)CCCCCN4CCN(C)CC4)n3)c2)cc1`, the growth in [1] is -31.4% (active); in [2], -22.5% (active); in [3], 81.9%; in test [4], 88.8%; in test [5] it was 71.4%; in test [6] it was 97.9%. The growth in test [7] was 69.6%; in test [8] it was 37.1%; in [9] it was 72.2%; in test [10] it was 89.8%; in test [11] it was 43.7%; in test [12], 93.5%. Also, the growth in test [13] was -33.8% (active); in test [14], -27.1% (active); in test [15], -1.18% (active); in test [16], -36.2% (active); in test [17] it was -18% (active); in test [18], 57.4%.
Regarding `Cn1cc(-c2nc(N)nnc2-c2c[nH]c3ccccc23)c2cc(Br)ccc21`, the growth in test [1] was 26.7%; in test [2], 12.9%; in test [3], 33%; in test [4] it was 55.1%; in [5] it was 74.1%; in [6] it was 29.7%. In addition, the growth in test [7] was 30.5%; in test [8], 16.9%; in [9], 2.13% (active); in test [10], 20.2%; in [11] it was 31.2%; in test [12] it was 32.9%. Moreover, the growth is -37.6% (active) in test [13]; 18.2% in test [14]; 18.1% in test [15]; 20.3% in [16]; 57.6% in test [17]; 18.1% in test [18].
Take `COc1cc(/C=C/C(=O)c2ccc(NC(=O)CSc3nnc(-c4ccc(-c5nc6ccc(Cl)cc6[nH]5)cc4)o3)cc2)cc(OC)c1OC`: the growth is 48.4% in [1]; 108% in test [2]; 98% in test [3]; 91.3% in test [4]; 102% in test [5]; 99% in test [6]. For the same compound, the growth in [7] is 88.3%; in test [8] it was 84.1%; in test [9] it was 90.9%; in test [10], 84.3%; in [11], 106%; in test [12], 85.6%. The growth was 24.1% in test [13]; 87.4% in [14]; 91.8% in test [15]; 90.5% in test [16]; 96.3% in test [17]; 80.6% in test [18].

The values are drawn from PubChem BioAssay (NCI).
